Measurements from PubChem BioAssay AID686978 (National Center for Advancing Translational Sciences (NCATS), 2013).
The whole screen tested about 420,000 compounds, of which about 64,000 (15%) were called active. Not shown: some 27% with an inconclusive outcome. Calls come from the whole dose curve; as a rule, active = well fitted inhibition curve with a large enough effect; inconclusive = small, poorly fitted or top-dose-only effect; inactive = flat fitted curve, though single readings scatter. Only a sample is shown.

Assay: qHTS for Inhibitors of human tyrosyl-DNA phosphodiesterase 1 (TDP1): qHTS in cells in absence of CPT; note: nearly all actives have a fitted effect of over 55% in size
Settings: DT40 Tdp1-/- hTDP1 cells, no CPT, ATP luminescence, 48 h; activity change, negative = growth inhibition: at 46.2 µM (top of the series)
Summary of the method: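 Stably hTDP1-transfected Tdp1-null chicken DT40 cells were treated with library compounds minus camptothecin and grown for at least 48 hr at 37 °C, after which cellular ATP was quantified by luminescence.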
% is set by controls: 0 for no effect and ±100 for the full control effect; potency is the fitted concentration of half-maximal effect.

| Compound | activity change, negative = growth inhibition | Potency |
| --- | --- | --- |
| CS(=O)(=O)N1CCc2cc(C(=O)Nc3ccccc3)ccc21 | -3.41% (inactive) |  |
| Cc1cc(Br)ccc1NC(=O)c1cnc(N2CCN(c3ccccn3)CC2)c2ccccc12 |  | 13 µM (active) |
| C[C@H](CO)N1C[C@H](C)[C@@H](CN(C)C(=O)Nc2ccc3c(c2)OCO3)Oc2c(cccc2N(C)C)C1=O | -12.8% (inactive) |  |
| Cc1cccnc1NC(=O)c1cccc(S(=O)(=O)N2CCN(c3ccc(F)cc3)CC2)c1 |  | 16.4 µM (active) |
| Cc1nc(SCC(=O)Nc2cc(C)on2)c2c(C)c(C)sc2n1 | -14.9% (inactive) |  |
| CCC(C)(C(=O)NC1CCCC1)N(C(=O)CNC(C)=O)c1ccc(C)cc1 (stereo not drawn) | -23% (inactive) |  |
| CC(NC(=O)CNC(=O)Cc1cccc2ccccc12)c1ccc(S(N)(=O)=O)cc1 (stereo not drawn) | 15.6% (inactive) |  |
| CC(=O)c1ccc(N2CCN(c3nc4c(S(=O)(=O)c5ccccc5)nnn4c4ccc(Cl)cc34)CC2)cc1 | -23.4% (inactive) |  |
| COc1ccc(-c2[nH]ncc2CN(C)Cc2cc(C)[nH]n2)c(F)c1 | -26.4% (inactive) |  |
| CNC(=O)C(=O)N/N=C/c1ccccn1 | -13.2% (inactive) |  |
| CC1C/C(=N/NC(=O)c2cccs2)CC(C)(C)C1 (stereo not drawn) | 2.47% (inactive) |  |
| COCn1c(C(O)c2ccccc2)cc2ccccc21 (stereo not drawn) | 5.37% (inactive) |  |
| O=C(OCC(=O)N1CCOCC1)c1ccc(N2CCOCC2)c([N+](=O)[O-])c1 | -2.15% (inactive) |  |
| COc1ccc(-c2nc3nc(C)cc(C)n3c2Nc2c(C)cccc2C)cc1 |  | 18.4 µM (active) |
| O=C(Nc1ccc(Cl)cc1)C1Cc2c(-c3ccc4c(c3)OCO4)ccnc2O1 (stereo not drawn) |  | 20.6 µM (active) |
| Cn1c(=O)oc2cc(S(=O)(=O)NCCC(=O)NCc3ccccc3Cl)ccc21 | 4.72% (inactive) |  |
| CSc1nnc(-c2ccncc2)n1CCCN1CCCC1=O | -13.2% (inactive) |  |
| COc1ccc(/C(O)=C2/C(=O)C(=O)N(CCCN(C)C)C2c2ccccc2)cc1OC (stereo not drawn) | -4.33% (inactive) |  |
| Cc1ccc(C(=O)N/N=C/c2sc(=O)n(Cc3cccc(C(=O)O)c3)c2Cl)cc1 | -2.17% (inactive) |  |
| CCCCN(CCCC)CCNC(=O)CN1C(=O)COc2ccc(S(=O)(=O)N3CCOCC3)cc21 | -17.6% (inactive) |  |
| CC(=O)Nc1ccc(NC(=O)COC(=O)C2CCC(C(C)(C)C)CC2)cc1 (stereo not drawn) | -10.4% (inactive) |  |
| CC(=O)c1cnc(SCC(=O)O)nc1C | -22.3% (inactive) |  |

| Compound | activity change, negative = growth inhibition | Potency |
| --- | --- | --- |
| CCn1cc(C(=O)N2CCN(c3cc(Cl)ccc3C)CC2)c(=O)c2cc(S(=O)(=O)N3CCCC3)ccc21 |  | 25.9 µM (active) |
| CCNC(=O)COC(=O)CCNC(=O)c1cccc(C)c1 | -4.54% (inactive) |  |
| CC(=O)N1CCC2(CCCN(Cc3ccc(C#N)cc3)C2)CC1 | 0.656% (inactive) |  |
| Cc1ccc(-c2csc(NC(=O)Cn3[nH]c(=O)c4ccccc4c3=O)n2)cc1 |  | 16.4 µM (active) |
| COc1ccc2[nH]c3ccc(OC)cc3c2c1 | -13% (inactive) |  |
| Cc1ccc(S(=O)(=O)N(CC(=O)N2CCc3ccccc3C2)c2cccc(Cl)c2)cc1 |  | 20.6 µM (active) |
| CCOC(=O)c1cccnc1NC(=O)c1ccncc1 | 7.91% (inactive) |  |
| O=C(NC1CCCCC1)C1c2ccccc2C(=O)N1Cc1ccco1 (stereo not drawn) | 3.48% (inactive) |  |
| CCOc1ccc(S(=O)(=O)NCCSc2ccccc2)cc1 | 2.24% (inactive) |  |
| CCN(CC)Cc1nc2sc(C)c(C)c2c(=O)[nH]1 | 15.3% (inactive) |  |
| Cc1nc(NCc2ccccc2)c(C(N)=O)c2c1COC(C)(C)C2 | -11.4% (inactive) |  |
| COc1ccc(CNC(=O)c2cc3c(=O)[nH]c4ccccc4c3s2)cc1 | 0.873% (inactive) |  |
| CCN1C(=O)/C(=C\N2CCOCC2)SC1=S | -17.2% (inactive) |  |
| COc1ccc(CCNCC(O)Cn2ccc3ccccc32)cc1OC (stereo not drawn) | -22% (inactive) |  |
| Cc1cccc(-n2c(=O)c3c(c4cc(C)ccc4n3C)n(CC(=O)Nc3ccccc3Cl)c2=O)c1 | -9.55% (inactive) |  |
| COc1ccc(COC(=O)c2n[nH]c3ccccc23)cc1F | -1.31% (inactive) |  |
| Cc1ccc(C)c(-n2c(SCC(=O)O)nc3sc4c(c3c2=O)CCCC4)c1 | -16.6% (inactive) |  |
| COc1ccc(-c2cc(C(=O)NCCCN3CCOCC3)no2)cc1 | -21.3% (inactive) |  |
| COc1ccc(CCNC(=O)c2ccccc2-c2ccccc2C(=O)O)cc1OC | -10.3% (inactive) |  |
| O=C(CSc1nnnn1-c1ccccc1)NCc1ccco1 | -4.79% (inactive) |  |
| O=C(COC(=O)c1ncc(Cl)c(Cl)c1Cl)NCc1cccs1 | 9.23% (inactive) |  |
| O=C(ON=C1CCN(S(=O)(=O)c2ccccc2)CC1)c1ccc(Cl)cc1 | 1.58% (inactive) |  |

| Compound | activity change, negative = growth inhibition | Potency |
| --- | --- | --- |
| COC(=O)c1ccc(Nc2ncnc3sccc23)cc1 | -1.98% (inactive) |  |
| c1ccc(-n2nnnc2NC2CCCCCC2)cc1 | -18.6% (inactive) |  |
| COc1ccc(S(=O)(=O)N2CCCC(C(=O)NCCCn3ccnc3)C2)cc1OC (stereo not drawn) | -13.3% (inactive) |  |
| CC(=O)N1CCN(CC(=O)Nc2ccc(C)c(F)c2)CC1 | 26% (inactive) |  |
| CC(C)(C)Cc1nnc(NC(=O)c2cc(-c3ccccc3)nc3ccccc23)s1 | -26.7% (inactive) |  |
| CC1=C(C(N)=O)C(c2ccc(F)cc2)n2nc(CCCO)nc2N1 (stereo not drawn) | 4.07% (inactive) |  |
| CCOC(=O)N1CCN(C(=O)CSc2ccc(Cl)cc2)CC1 | -4.08% (inactive) |  |
| COc1cccc(Cn2c(=O)c(-c3ccccc3)nc3cnc(OC)nc32)c1 | -1.76% (inactive) |  |
| O=C(COC(=O)c1ccc(Cl)nc1)NCc1cccs1 | 2.89% (inactive) |  |
| O=C(CSc1ncnc2c1oc1ccccc12)NC1CCCC1 | -11.6% (inactive) |  |
| Cn1nnnc1SCCNCc1ccc(Cl)c(Cl)c1 | -6.41% (inactive) |  |
| O=C(O)CSC(NC(=O)c1cccnc1)(C(F)(F)F)C(F)(F)F | -1.73% (inactive) |  |
| Cc1ccc(C(=O)Nc2ccn(C)n2)cc1 | 11.8% (inactive) |  |
| COc1ccccc1NC(=O)c1ccc2nc(N3C(=O)CCC3=O)sc2c1 | -2.13% (inactive) |  |
| Cc1cccc(N2C(=O)c3ccc(C(=O)Nc4cccc(C(=O)O)c4)cc3C2=O)c1 | -29.4% (inactive) |  |
| C[C@H](CO)N1C[C@H](C)[C@@H](CN(C)C(=O)c2cnccn2)Oc2ncc(Br)cc2C1=O | -16.7% (inactive) |  |
| CN(Cc1cc2cc(F)ccc2[nH]1)Cc1nc(-c2cnccn2)no1 | -4.72% (inactive) |  |
| COc1ccc(N2C(=O)C(O)C2c2ccc(C)cc2)cc1 (stereo not drawn) | -27% (inactive) |  |
| CC1CCC2CCCCC2N1C(=O)c1cc([N+](=O)[O-])cc([N+](=O)[O-])c1 (stereo not drawn) |  | 18.4 µM (active) |
| CCc1c(-c2ccccc2)nc(N)c(C#N)c1-c1cccs1 | -7.76% (inactive) |  |
| O=C(Cc1ccccc1)N1N=C(c2ccncc2)CC1(O)C(F)(F)F (stereo not drawn) | -21.2% (inactive) |  |
| COC(=O)c1cc(NC(=O)C2C3C=CC(C3)C2C(=O)O)cc(C(=O)OC)c1 (stereo not drawn) | 3.17% (inactive) |  |

| Compound | activity change, negative = growth inhibition | Potency |
| --- | --- | --- |
| Cc1ccc(CN2CC(C(=O)NNC(=O)Cn3ccc(C(F)(F)F)n3)CC2=O)cc1 (stereo not drawn) | 8.84% (inactive) |  |
| COC(=O)C1=C(C(=O)OC)[C@@H]2N(Cc3ccccc3)c3ccccc3[C@@]23C[C@@H](C(=O)OC)N(S(=O)(=O)c2ccc(C(F)(F)F)cc2)C3=N1 | -22.1% (inactive) |  |
| Nc1ncnc2c1ncn2[C@@H]1O[C@H](C(=O)NS(=O)(=O)c2c(Cl)nc3sccn23)[C@@H](O)[C@H]1O | -0.108% (inactive) |  |
| O=c1c2ccccc2ncn1CCCCOc1ccccc1F | 0.355% (inactive) |  |
| CCCCC(=O)Nc1nnc(S(=O)(=O)N(C)Cc2ccco2)s1 | 5.85% (inactive) |  |
| COc1ccc(NC(=O)c2sc(N)nc2-c2ccccc2)cc1 | 19.9% (inactive) |  |
| CC(C)CCOc1ccc(C(=O)Nc2cc(S(=O)(=O)N3CCOCC3)ccc2N2CCOCC2)cc1 |  | 5.8 µM (active) |
| COc1ccc(N=C2SC(C(=O)Nc3ccc(F)cc3)CC(=O)N2C)cc1 (stereo not drawn) | -4.58% (inactive) |  |
| CCn1c(/C=C/Nc2ccccc2)[n+](CC)c2ccc(C(=O)OCC(F)(F)F)cc21 |  | 14.6 µM (active) |
| Nc1c(-c2ccc(F)cc2)cnc2ncnn12 | -20.8% (inactive) |  |
| CNC(=O)COc1ccc(S(=O)(=O)Nc2ccccc2)cc1 | -7.11% (inactive) |  |
| Cn1c(=O)[nH]c(=O)c2c1nc(CN(Cc1ccccc1)Cc1ccccc1)n2CCN1CCOCC1 | -27.6% (inactive) |  |
| O=C(CNC1CCCCC1)NCC1(c2ccccc2)CCCC1 |  | 23.1 µM (active) |
| COc1ccc(CN2CCC3(CCC(CNC(=O)c4ccco4)O3)CC2)cc1OC (stereo not drawn) | -20% (inactive) |  |
| COc1cccc(CNCCc2c[nH]c3ccccc23)c1OCc1ccccc1F |  | 20.6 µM (active) |
| CC1(C)CC(=O)C=C(N2CCCC2)C1 | -1.76% (inactive) |  |
| CCN(CCN(C)C)C(=O)c1ccc2nc(C)c(N(C)C(=O)CCc3ccccc3)n2c1 | 10.3% (inactive) |  |
| Cc1c(-c2ccccc2)n[nH]c1C(=O)N=Nc1c(O)[nH]c2ccccc12 |  | 23.1 µM (active) |
| CCCCCCCC(=O)OC(CN1CCCCCC1)CN1CCCC1=O (stereo not drawn) | -24.6% (inactive) |  |
| COc1ccc(OC)c(CNC(=O)Cn2nc(C)c3c(C)n(-c4ccc(C)cc4)nc3c2=O)c1 |  | 16.4 µM (active) |
| CCC(C)NCCOCCOc1ccc(Br)cc1C (stereo not drawn) |  | 20.6 µM (active) |
| O=C1NCCn2nc3ccccc3c21 | 0.602% (inactive) |  |

| Compound | activity change, negative = growth inhibition | Potency |
| --- | --- | --- |
| Cc1ccc(N2CCN(/N=C/c3cccs3)CC2)cc1 | -15.1% (inactive) |  |
| COc1ccc(C(=O)n2nc(C)c(Br)c2C)cc1OC | -0.43% (inactive) |  |
| COc1ccc(C(=O)OCC(=O)NCCCc2ccccc2)cc1OC | -25.8% (inactive) |  |
| CCCCC(O)(CCCC)C(=O)NN(C(=O)CCl)c1ccccc1 |  | 20.6 µM (active) |
| COc1cc2sc(C)nc2cc1C | 2.23% (inactive) |  |
| CCn1cc(S(=O)(=O)c2cccc(C)c2)c(=O)c2cc(F)c(N3CCN(C)CC3)cc21 | 6.93% (inactive) |  |
| CC(C)(C)n1nc2c(c1NC(=O)c1cc3ccccc3o1)CSC2 | -14.3% (inactive) |  |
| CC(Sc1nnc(C2CC2)n1C1CC1)C(=O)Nc1ccc(C(N)=O)cc1 (stereo not drawn) | 23.3% (inactive) |  |
| COc1ccc(NS(=O)(=O)c2cccc(C(=O)NCCc3ccc(S(N)(=O)=O)cc3)c2)cc1 | -13.7% (inactive) |  |
| COc1ccc2oc(=N)c(C(=O)Nc3ccc(Br)cc3)cc2c1 | -11.4% (inactive) |  |
| CCc1nc2c(=O)[nH]cnc2o1 | -5.21% (inactive) |  |
| OC(COc1ccccc1)Cn1cc(Br)cn1 (stereo not drawn) | 24% (inactive) |  |
| CC(C)Cn1c(SCC(=O)Nc2ccc(Cl)cc2F)nc(O)cc1=O | -20.6% (inactive) |  |
| CN(C)N(C)C(=O)C(O)(c1ccccc1)c1ccccc1 | -0.464% (inactive) |  |
| CCOC(=O)c1[nH]c2ccccc2c1N=C(C)N(CC)CC | -10.8% (inactive) |  |
| Cc1cccc(C)c1NC(=O)CSc1ccc([N+](=O)[O-])cn1 | -3.38% (inactive) |  |
| COc1cc(NC(=O)CCS(=O)(=O)c2ccc3c(c2)oc(=O)n3C)cc(OC)c1 | 5.76% (inactive) |  |
| COc1ccc(C(=O)NNS(=O)(=O)c2ccc(C)cc2)cc1 | -3.48% (inactive) |  |
| CCOCCCNC(=O)c1cn(CC)c2ccc(S(=O)(=O)N3CCc4ccccc4C3)cc2c1=O |  | 16.4 µM (active) |
| CCOc1cccc(CC(=O)N2CCc3c([nH]c4ccccc34)C2c2ccc(F)cc2)c1OCC (stereo not drawn) |  | 25.9 µM (active) |
